Test results from PubChem BioAssay AID2803 (The Scripps Research Institute Molecular Screening Center, 2010).
In all, about 2,000 compounds went through this assay and about 1,300 (65%) were called active. Cut-off read from the data, not from the text of the source: active = inhibition above about 43%; inactive = the rest. The set was probably picked from earlier hits. Only a sample is shown.

Biological target: Prolyl endopeptidase-like (Homo sapiens) (UniProt Q4J6C6)
Assay: human PREPL enzyme inhibitors, confirmation, biochemical, fluorescence polarization (AID 2803);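 note: 0% = protein with DMSO and 100% = wells lacking protein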
Details: recombinant PREPL, fluorescence polarization activity probe; at 5.96 µM; hits give high values

Chain of Prolyl endopeptidase-like (Homo sapiens) (Q4J6C6 whole entry, looked up): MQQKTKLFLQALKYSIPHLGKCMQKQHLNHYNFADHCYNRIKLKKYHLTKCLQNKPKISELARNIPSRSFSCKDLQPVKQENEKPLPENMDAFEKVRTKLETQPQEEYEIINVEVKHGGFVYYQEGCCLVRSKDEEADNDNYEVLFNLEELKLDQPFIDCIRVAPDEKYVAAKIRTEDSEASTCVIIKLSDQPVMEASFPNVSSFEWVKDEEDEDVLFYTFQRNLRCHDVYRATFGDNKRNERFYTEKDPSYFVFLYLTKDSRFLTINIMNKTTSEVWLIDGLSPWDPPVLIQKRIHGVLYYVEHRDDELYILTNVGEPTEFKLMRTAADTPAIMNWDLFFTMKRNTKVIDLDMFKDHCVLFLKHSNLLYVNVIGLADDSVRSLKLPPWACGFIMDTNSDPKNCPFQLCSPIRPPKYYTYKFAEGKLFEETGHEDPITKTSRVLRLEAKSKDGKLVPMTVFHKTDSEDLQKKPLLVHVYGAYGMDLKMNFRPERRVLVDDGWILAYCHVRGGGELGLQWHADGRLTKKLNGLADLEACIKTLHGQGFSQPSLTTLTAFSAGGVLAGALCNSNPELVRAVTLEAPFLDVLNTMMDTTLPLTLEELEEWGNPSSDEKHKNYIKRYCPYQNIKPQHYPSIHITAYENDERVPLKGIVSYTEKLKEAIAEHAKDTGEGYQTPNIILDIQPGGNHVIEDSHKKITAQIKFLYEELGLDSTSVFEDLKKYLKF

inhibition, active:
CN1CCN(c2ccc(NC(=O)COc3ccc(Cl)cc3Cl)cc2)CC1 58%
CCN1/C(=C/c2ccc3ccc(C)cc3[n+]2CC)Sc2ccccc21 52.8%
O=C(c1cc(C(=O)N2CCN(c3ccc(F)cc3)CC2)cc([N+](=O)[O-])c1)N1CCN(c2ccc(F)cc2)CC1 47.8%
C#CCOCCOCCOCCNc1nc(N2CCN(C(=O)CCCCCCCCCCNC(=O)Cn3cc(CCCCCN)nn3)CC2)nc(N2CCN(C(=O)CCCCCCCCCCNC(=O)[C@H](CO)n3cc(CCCSC)nn3)CC2)n1 63.1%
CCN(CC)c1ccc2cc(C(N)=O)/c(=N\NC(=O)c3ccncc3)oc2c1 56.2%
CC(=O)Nc1ccc(S(=O)(=O)Nc2ccc(N3CCCCC3)cc2)cc1 46.4%
CCOc1ccc2nc(N3CCCN(C(=O)Nc4ccccc4C)CC3)c(C#N)cc2c1 43.9%
Cc1ccc(C2CC(c3cccc(C)c3)n3nc(N)nc3N2)cc1 (stereo unspecified) 53.7%
CC(C)n1cnc2c(NCc3ccccc3)cc(OCC3CCN(C)CC3)cc21 54.1%
COc1ccc2cc1Oc1ccc(cc1)C[C@H]1c3cc(c(OC)cc3CCN1C)Oc1c(O)c(OC)cc3c1[C@H](C2)N(C)CC3 55.2%
O=C1N=C(N2CCc3ccccc3C2)S/C1=C\c1ccc(O)cc1 48.4%
C[N+](C)(CCCCCC[N+](C)(C)CCCN1C(=O)c2cccc3cccc(c23)C1=O)CCCN1C(=O)c2cccc3cccc(c23)C1=O 56%
O=C1c2ccccc2C(=O)c2c1cccc2N1CCN(C/C=C/c2ccccc2)CC1 80.7%
CC(C)CCNc1nc(N2CCCC2)c2c(c1C#N)CCN(C)C2 49%
CCN1/C(=C\c2ccc3ccccc3[n+]2CC)Sc2cc(C)ccc21 61.6%
CC(C)(C)Nc1nc(-c2ccccn2)nc2ccccc12 62.5%
Cc1ccc(NS(=O)(=O)c2ccc(N/N=C/c3ccccc3OCC(=O)O)c([N+](=O)[O-])c2)c(C)c1 46.4%
N#C/C(=C/c1ccc(N2CCCCC2)o1)C(=O)NCCc1c[nH]c2ccccc12 78.5%
CC(=O)N1CCN(c2ccc(NCc3ccc(C(C)C)cc3)cc2)CC1 61.9%
CCN1C(=O)/C(=C\N2CCN(c3ccccc3)CC2)SC1=S 54.7%
Oc1c(CN2CCCC2)cc(COCc2ccccc2)c2cccnc12 69.6%
Cc1ccc(N2CCN(C3=NC(=O)/C(=C\c4cccs4)S3)CC2)cc1 44.4%
Cc1ccc(OCC(=O)Nc2ccc(N3CCN(C(=O)c4ccco4)CC3)cc2)c(C)c1 52.6%
CNCC[C@H](Oc1ccc(C(F)(F)F)cc1)c1ccccc1 55.1%
CC[C@@H](C)[C@@H]1CN([C@@H](C)CN2CCC[C@H]2CN2C(N)=NC[C@H]2C(C)C)C(=N)N1CCc1ccc(Cl)c(Cl)c1 66.1%
Nc1c(C(=O)c2cccs2)sc2nsc(SCCN3CCCCC3)c12 54.6%

inhibition, inactive:
COc1ccc(NC(C)=O)cc1NC(=O)CN1CCN(C2c3ccccc3-c3ccccc32)CC1 37.7%
COCCN(CCOC)c1nc(N)c2c(N)nc3c(c2c1C#N)CC(=O)N3Cc1ccc(Cl)cc1 19.2%
CC1CCN(C(=O)c2ccc3c(c2)NC(=O)CN3)CC1 12.2%
COC(=O)Cc1nc2ccccc2[nH]1 7.22%
Cc1ccccc1OCC(=O)Nc1ccc(N2CCN(C(=O)C(C)C)CC2)c(Cl)c1 42.7%
C[C@@H](CN1CCC[C@H]1CN1C(N)=NC[C@@H]1Cc1ccccc1)N1C[C@@H](Cc2ccccc2)N(CCCC2CCCC2)C1=N 42.6%
O=C(N/N=C/c1cccnc1)c1cc2ccccc2cc1O 5.89%
COc1ccc2cc(C(=O)C3CCCN(C(=O)c4sc(C)nc4C)C3)ccc2c1 (stereo unspecified) 31.8%
Nc1ccc(Nc2ccccc2)cc1 29.3%
Oc1ccc2ccccc2c1N=Nc1nccs1 40.4%
O=C(NCc1ccccn1)c1ccc2nc(-c3ccco3)c(-c3ccco3)nc2c1 39.2%
O=C(OCC(=O)N1CCN(c2ccccc2)CC1)c1ccc([N+](=O)[O-])s1 22.6%
COC(=O)[C@H]1[C@H]2C[C@H]3c4[nH]c5ccccc5c4CCN3C[C@@H]2CC[C@@H]1O 22.4%
O=C(NNc1c2ccccc2nc2ccccc12)c1cc2ccccc2cc1O 23.9%
Cc1nc([N+](=O)[O-])nn1C12CC3CC(CC(Br)(C3)C1)C2 8.94%
Cn1c(CCN2CCCCCC2)nc2cc(NC(=O)Nc3ccccc3)ccc21 38.1%
Cc1ccc(Nc2ccccc2N)cc1 32.1%
CCC(CO)Oc1cc(NCc2ccccc2)c2ncn(C3CCCC3)c2c1 (stereo unspecified) 12%
O=C1N[C@H](Cc2c[nH]c3ccccc23)COC(=O)[C@H](Cc2ccc(F)cc2)C/C=C\C[C@H]1CC(=O)N(CCO)Cc1ccccc1 34.5%
COc1cc2c(cc1O)[C@H](Cc1ccc(Oc3cc(C[C@@H]4NCCc5cc(OC)c(O)cc54)ccc3O)cc1)NCC2 37.1%
